According to PubChem BioAssay:
This is one part of the list. Values without a mark were called inactive. Calls of active or inactive are those of the source.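 The calls were made as follows, unless noted: active = corrected plate-normalized z-score of 5 or more, or -5 or less, or inhibition of 15% or more; inactive = the rest.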

Each molecule was assayed against COP9 signalosome complex subunit 5 (Homo sapiens) (UniProt Q92905) (assay: Csn5 deneddylation inhibitors, confirmation, biochemical, fluorescence polarization, single concentration, SCF-Nedd8OG substrate (AID 720654; in the data active = inhibition above about 50%;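 also: 0% = DMSO with enzyme and 100% = no enzyme wells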)). Details: Csn5 deneddylation of SCF-Nedd8OG, 90 min, at 16.6 µM, hits give high values.
Sequence of COP9 signalosome complex subunit 5 (Homo sapiens) (Q92905 whole entry, looked up, one chain of several): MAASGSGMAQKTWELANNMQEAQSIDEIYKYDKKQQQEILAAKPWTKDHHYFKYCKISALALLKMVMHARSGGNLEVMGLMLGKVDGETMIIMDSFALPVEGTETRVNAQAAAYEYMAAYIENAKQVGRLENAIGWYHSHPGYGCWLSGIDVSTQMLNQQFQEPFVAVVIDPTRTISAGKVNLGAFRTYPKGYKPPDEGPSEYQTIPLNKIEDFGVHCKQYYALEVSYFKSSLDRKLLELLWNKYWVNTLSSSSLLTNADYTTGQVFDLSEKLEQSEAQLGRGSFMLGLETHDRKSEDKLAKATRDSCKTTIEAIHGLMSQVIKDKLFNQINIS

Compared with CN1CCN(CCCNC(=O)c2ccc(/C=C3\Oc4ccccc4N(Cc4ccc(Cl)cc4)C3=O)cc2)CC1, Cc1ccc(N=C2NC(=O)/C(=C/C=C/c3ccco3)S2)cc1C is higher in inhibition: -18.2% for the first, 25.6% for the second.

In the case of CC(C)Cn1c(N)c(C(=O)NCc2cccs2)c2nc3ccccc3nc21, the inhibition is reported as 99.2% (active).

What follows are molecules tested against 72 kDa type IV collagenase (Homo sapiens) (UniProt P08253) (assay: MMP-2 protease inhibition counter-screen, confirmation, counter-screen for CSN deneddylation inhibitor project, biochemical, fluorescence, single concentration (AID 720655;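 also: plate controls were DMSO wells with enzyme for no effect and buffer wells lacking MMP-2 for full effect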)). Details: recombinant MMP-2, FRET substrate fluorescence, 60 min; at 16.6 µM.
Sequence of 72 kDa type IV collagenase (Homo sapiens) (P08253 whole entry, looked up): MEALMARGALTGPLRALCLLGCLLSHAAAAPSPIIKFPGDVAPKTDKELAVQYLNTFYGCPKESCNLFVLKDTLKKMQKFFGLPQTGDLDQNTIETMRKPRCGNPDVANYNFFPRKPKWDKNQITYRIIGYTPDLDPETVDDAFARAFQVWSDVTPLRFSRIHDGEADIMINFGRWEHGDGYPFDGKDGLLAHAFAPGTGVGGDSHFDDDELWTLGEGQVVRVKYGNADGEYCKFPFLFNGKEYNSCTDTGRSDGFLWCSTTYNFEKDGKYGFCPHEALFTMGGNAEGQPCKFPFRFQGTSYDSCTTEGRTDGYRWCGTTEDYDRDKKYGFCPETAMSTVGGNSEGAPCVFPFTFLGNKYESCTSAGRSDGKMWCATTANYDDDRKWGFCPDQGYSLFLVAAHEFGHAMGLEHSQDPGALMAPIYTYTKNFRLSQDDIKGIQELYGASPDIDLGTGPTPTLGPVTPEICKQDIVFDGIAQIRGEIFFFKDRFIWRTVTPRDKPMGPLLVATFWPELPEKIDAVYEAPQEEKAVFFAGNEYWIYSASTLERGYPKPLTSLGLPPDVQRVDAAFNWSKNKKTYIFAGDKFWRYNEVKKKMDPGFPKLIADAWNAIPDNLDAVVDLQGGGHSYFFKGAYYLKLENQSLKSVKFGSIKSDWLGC

Compared with CN1CCN(CCCNC(=O)c2ccc(/C=C3\Oc4ccccc4N(Cc4ccc(Cl)cc4)C3=O)cc2)CC1, CC(C)Cn1c(N)c(C(=O)NCc2cccs2)c2nc3ccccc3nc21 is lower in inhibition: 11.2% for the first, 1.55% for the second.

Molecule Cc1ccc(N=C2NC(=O)/C(=C/C=C/c3ccco3)S2)cc1C has an inhibition of 13.5%.

These molecules were tested against Prothrombin (Bos taurus) (UniProt P00735) (assay: bovine thrombin inhibition counter-screen, confirmation, counter-screen for CSN deneddylation inhibitor project, biochemical, fluorescence polarization, single concentration (AID 720656;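 active = inhibition at or above a set limit, with a fluorescence interference ratio between 0.5 and a set maximum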)). Details: bovine thrombin cleavage of Ub4-pepOG, at 16.6 µM, hits give high values.
Sequence of Prothrombin (Bos taurus) (P00735 whole entry, looked up): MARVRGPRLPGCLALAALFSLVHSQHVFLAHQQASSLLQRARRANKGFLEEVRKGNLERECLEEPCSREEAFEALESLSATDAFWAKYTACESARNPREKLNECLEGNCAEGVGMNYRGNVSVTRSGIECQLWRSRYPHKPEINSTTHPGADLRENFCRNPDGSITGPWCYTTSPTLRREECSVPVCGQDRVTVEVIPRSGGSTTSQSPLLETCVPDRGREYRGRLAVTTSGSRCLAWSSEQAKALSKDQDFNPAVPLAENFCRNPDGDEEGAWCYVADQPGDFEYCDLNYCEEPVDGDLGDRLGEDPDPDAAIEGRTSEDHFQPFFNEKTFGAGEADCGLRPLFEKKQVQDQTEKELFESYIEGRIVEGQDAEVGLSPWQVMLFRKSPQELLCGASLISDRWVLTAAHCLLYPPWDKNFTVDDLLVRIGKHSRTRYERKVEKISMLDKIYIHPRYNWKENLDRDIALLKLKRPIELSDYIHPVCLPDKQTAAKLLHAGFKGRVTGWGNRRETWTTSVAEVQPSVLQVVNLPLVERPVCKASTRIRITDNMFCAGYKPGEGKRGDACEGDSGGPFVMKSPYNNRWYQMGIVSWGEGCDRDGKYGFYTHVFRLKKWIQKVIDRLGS

Going from CN1CCN(CCCNC(=O)c2ccc(/C=C3\Oc4ccccc4N(Cc4ccc(Cl)cc4)C3=O)cc2)CC1 to CC(C)Cn1c(N)c(C(=O)NCc2cccs2)c2nc3ccccc3nc21, the inhibition rises from -9.75% to -0.76%.

For Cc1ccc(N=C2NC(=O)/C(=C/C=C/c3ccco3)S2)cc1C, the inhibition was 7.38%.
